Results taken from PubChem BioAssay (NCATS).
Records with an inconclusive call do not appear. The source made the active and inactive calls. Unless noted, calls come from the whole dose curve; as a rule, active = well fitted curve in the direction sought with a large enough effect; inconclusive = small, poorly fitted or top-dose-only effect, or another doubt; inactive = no such curve, though single readings can be large; an effect the other way counts as inactive or inconclusive.

Legend:
[1] = biological target: Cytochrome P450 1A2 (Homo sapiens) (UniProt P05177); assay: p450-cyp1a2 (AID 410; calls by dose curve)
Chain of Cytochrome P450 1A2 (Homo sapiens) (P05177 whole entry, looked up): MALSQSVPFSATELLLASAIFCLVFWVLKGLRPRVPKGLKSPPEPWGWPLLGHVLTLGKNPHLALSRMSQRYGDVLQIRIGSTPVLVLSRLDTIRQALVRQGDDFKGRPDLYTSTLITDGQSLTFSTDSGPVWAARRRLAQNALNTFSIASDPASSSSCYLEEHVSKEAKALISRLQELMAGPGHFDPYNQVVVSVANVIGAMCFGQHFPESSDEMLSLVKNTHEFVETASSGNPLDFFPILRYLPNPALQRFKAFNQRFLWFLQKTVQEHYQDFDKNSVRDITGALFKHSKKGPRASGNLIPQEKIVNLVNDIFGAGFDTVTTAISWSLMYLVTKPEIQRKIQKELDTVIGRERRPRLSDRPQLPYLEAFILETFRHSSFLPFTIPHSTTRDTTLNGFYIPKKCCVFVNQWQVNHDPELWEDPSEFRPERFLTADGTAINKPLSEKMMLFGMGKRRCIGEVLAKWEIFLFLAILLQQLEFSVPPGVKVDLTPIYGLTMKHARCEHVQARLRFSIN
Method in brief: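 O-Demethylation of luciferin 6' methyl ether by human CYP1A2 is monitored as luciferase luminescence. Substrate sits at Km (100uM); enzyme is 20nM. Values are scaled to 57 uM furafylline as maximal inhibition.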

[2] = biological target: Mitogen-activated protein kinase 10 (Mus musculus) (UniProt Q61831); assay: JNK3 AlphaScreen Assay (AID 530; active = well fitted curve in either direction with a large enough effect, not every such curve was filed as active;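 note: kinase came from lysate of stimulated human HepG2 cells; signal reports phosphorylation of biotinylated GST-cJun 1-79 at Ser73 with 10 µM ATP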)
Method in brief: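 Phosphorylation of biotinylated GST-cJun(1-79) at Ser73 is measured by AlphaScreen proximity luminescence. Enzyme is JNK3 in HepG2 lysates activated with interleukin-1beta and tumor necrosis factor alpha; ATP is 10 uM final.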

[3] = biological target: 3',5'-cyclic-AMP phosphodiesterase 4B (Homo sapiens) (UniProt Q07343); assay: qHTS Assay for Inhibitors of PDE-IV (AID 607; active = well fitted activation curve with a large enough effect in the main read-out, with a control signal flat, not every such curve was filed as active)
Chain of 3',5'-cyclic-AMP phosphodiesterase 4B (Homo sapiens) (Q07343 whole entry, looked up): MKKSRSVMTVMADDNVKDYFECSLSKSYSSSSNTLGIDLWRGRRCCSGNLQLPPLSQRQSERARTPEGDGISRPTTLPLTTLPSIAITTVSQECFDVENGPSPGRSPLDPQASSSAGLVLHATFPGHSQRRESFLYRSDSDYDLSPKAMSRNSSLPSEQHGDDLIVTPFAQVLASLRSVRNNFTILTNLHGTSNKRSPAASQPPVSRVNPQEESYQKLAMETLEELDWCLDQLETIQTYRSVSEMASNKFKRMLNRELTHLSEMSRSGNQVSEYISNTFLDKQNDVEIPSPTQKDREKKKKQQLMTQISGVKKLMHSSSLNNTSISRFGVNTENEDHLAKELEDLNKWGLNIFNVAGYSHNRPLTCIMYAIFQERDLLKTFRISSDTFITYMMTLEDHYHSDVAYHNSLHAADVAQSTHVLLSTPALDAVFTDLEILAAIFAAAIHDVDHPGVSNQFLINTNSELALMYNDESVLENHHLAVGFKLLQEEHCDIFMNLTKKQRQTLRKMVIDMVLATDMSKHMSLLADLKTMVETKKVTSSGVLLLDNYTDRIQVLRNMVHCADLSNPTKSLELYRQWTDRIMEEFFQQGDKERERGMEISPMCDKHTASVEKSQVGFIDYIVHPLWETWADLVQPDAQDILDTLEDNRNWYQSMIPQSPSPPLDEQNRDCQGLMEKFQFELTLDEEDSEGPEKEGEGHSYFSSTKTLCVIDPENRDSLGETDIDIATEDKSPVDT
Method in brief: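 Live HEK293 cells with a modified cyclic nucleotide-gated (CNG) channel report intracellular cAMP via membrane-potential dye fluorescence (ex 535/em 590 nm). Endogenous PDE-IV was targeted. Compounds were tested at up to 22.9 uM final; RO 20-1724 100 uM served as control.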

[4] = biological target: alpha-glucosidase (Oryza sativa, rice) (UniProt Q653V4); assay: Counterscreen for Glucocerebrosidase Inhibitors: qHTS Assay for Rice alpha-Glucosidase at pH 5.0 (AID 997)
Method in brief: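 Endpoint fluorogenic assay at pH 5.0: compounds (0.7 nM to 77 uM) titrated against 4 nM rice enzyme and 400 uM 4-MU-alpha-glucoside for 20 min at room temperature; NaOH/glycine stop, read ex 365/em 440 nm, Hill-fitted AC50.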

[5] = S16 Schwann cell PMP22 intronic element beta-lactamase assay (AID 624044; calls by dose curve; note: nearly all actives have a fitted effect of over 15% in size); details: S16 rat Schwann cells, PMP22 element beta-lactamase FRET, 24 h; ratio activity, negative = inhibition: at 38.3 µM (top of the series)
Method in brief: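 Beta-lactamase reporter under a PMP22 intronic regulatory element in stable S16 rat Schwann cells; 24 h compound exposure. 460 nm blue signal normalized between DMSO (0%) and potassium clavulanate, with 535 nm FRET tracking viability; curves classed by r2 and response.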

3D7 = assay: qHTS profiling for inhibitors of Plasmodium falciparum proliferation (AID 504749); note: nearly all actives have a fitted effect of over 60% in size; note: potency is the fitted concentration of half-maximal effect; details: P. falciparum in erythrocytes, SYBR Green DNA, 72 h; series mostly up to 28.7 µM
Method in brief: (§1)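 Quantitative HTS: compounds pinned into medium, infected erythrocytes added (0.3% parasitemia, 2.5% hematocrit), 72 h culture at 37 C under 5% CO2. Saponin/Triton lysis with SYBR Green I, overnight RT, then fluorescence read.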

7G8 = assay: as above; details: P. falciparum in erythrocytes, SYBR Green DNA, 72 h; series mostly up to 28.7 µM
Method in brief: as §1

AA1029 = assay: as above; details: P. falciparum in erythrocytes, SYBR Green DNA, 72 h; series mostly up to 28.7 µM
Method in brief: as §1

AS120 = assay: as above; details: P. falciparum in erythrocytes, SYBR Green DNA, 72 h; series mostly up to 28.7 µM
Method in brief: as §1

ATS189 = assay: as above; details: P. falciparum in erythrocytes, SYBR Green DNA, 72 h; series mostly up to 28.7 µM
Method in brief: as §1

ATS95 = assay: as above; details: P. falciparum in erythrocytes, SYBR Green DNA, 72 h; series mostly up to 28.7 µM
Method in brief: as §1

C2A = assay: as above; details: P. falciparum in erythrocytes, SYBR Green DNA, 72 h; series mostly up to 28.7 µM
Method in brief: as §1

CP185 = assay: as above; details: P. falciparum in erythrocytes, SYBR Green DNA, 72 h; series mostly up to 28.7 µM
Method in brief: as §1

CP191 = assay: as above; details: P. falciparum in erythrocytes, SYBR Green DNA, 72 h; series mostly up to 28.7 µM
Method in brief: as §1

CP192 = assay: as above; details: P. falciparum in erythrocytes, SYBR Green DNA, 72 h; series mostly up to 28.7 µM
Method in brief: as §1

CP194 = assay: as above; details: P. falciparum in erythrocytes, SYBR Green DNA, 72 h; series mostly up to 28.7 µM
Method in brief: as §1

CP201 = assay: as above; details: P. falciparum in erythrocytes, SYBR Green DNA, 72 h; series mostly up to 28.7 µM
Method in brief: as §1

CP203 = assay: as above; details: P. falciparum in erythrocytes, SYBR Green DNA, 72 h; series mostly up to 28.7 µM
Method in brief: as §1

CP211 = assay: as above; details: P. falciparum in erythrocytes, SYBR Green DNA, 72 h; series mostly up to 28.7 µM
Method in brief: as §1

CP215 = assay: as above; details: P. falciparum in erythrocytes, SYBR Green DNA, 72 h; series mostly up to 28.7 µM
Method in brief: as §1

CP217 = assay: as above; details: P. falciparum in erythrocytes, SYBR Green DNA, 72 h; series mostly up to 28.7 µM
Method in brief: as §1

CP237 = assay: as above; details: P. falciparum in erythrocytes, SYBR Green DNA, 72 h; series mostly up to 28.7 µM
Method in brief: as §1

CP238 = assay: as above; details: P. falciparum in erythrocytes, SYBR Green DNA, 72 h; series mostly up to 28.7 µM
Method in brief: as §1

CP247 = assay: as above; details: P. falciparum in erythrocytes, SYBR Green DNA, 72 h; series mostly up to 28.7 µM
Method in brief: as §1

CP250 = assay: as above; details: P. falciparum in erythrocytes, SYBR Green DNA, 72 h; series mostly up to 28.7 µM
Method in brief: as §1

CP252 = assay: as above; details: P. falciparum in erythrocytes, SYBR Green DNA, 72 h; series mostly up to 28.7 µM
Method in brief: as §1

CP256 = assay: as above; details: P. falciparum in erythrocytes, SYBR Green DNA, 72 h; series mostly up to 28.7 µM
Method in brief: as §1

CP260 = assay: as above; details: P. falciparum in erythrocytes, SYBR Green DNA, 72 h; series mostly up to 28.7 µM
Method in brief: as §1

CP262 = assay: as above; details: P. falciparum in erythrocytes, SYBR Green DNA, 72 h; series mostly up to 28.7 µM
Method in brief: as §1

CP265 = assay: as above; details: P. falciparum in erythrocytes, SYBR Green DNA, 72 h; series mostly up to 28.7 µM
Method in brief: as §1

CP266 = assay: as above; details: P. falciparum in erythrocytes, SYBR Green DNA, 72 h; series mostly up to 28.7 µM
Method in brief: as §1

CP268 = assay: as above; details: P. falciparum in erythrocytes, SYBR Green DNA, 72 h; series mostly up to 28.7 µM
Method in brief: as §1

CP269 = assay: as above; details: P. falciparum in erythrocytes, SYBR Green DNA, 72 h; series mostly up to 28.7 µM
Method in brief: as §1

CP286 = assay: as above; details: P. falciparum in erythrocytes, SYBR Green DNA, 72 h; series mostly up to 28.7 µM
Method in brief: as §1

CP291 = assay: as above; details: P. falciparum in erythrocytes, SYBR Green DNA, 72 h; series mostly up to 28.7 µM
Method in brief: as §1

CP297 = assay: as above; details: P. falciparum in erythrocytes, SYBR Green DNA, 72 h; series mostly up to 28.7 µM
Method in brief: as §1

CP305 = assay: as above; details: P. falciparum in erythrocytes, SYBR Green DNA, 72 h; series mostly up to 28.7 µM
Method in brief: as §1

CP325 = assay: as above; details: P. falciparum in erythrocytes, SYBR Green DNA, 72 h; series mostly up to 28.7 µM
Method in brief: as §1

CP329 = assay: as above; details: P. falciparum in erythrocytes, SYBR Green DNA, 72 h; series mostly up to 28.7 µM
Method in brief: as §1

CP335 = assay: as above; details: P. falciparum in erythrocytes, SYBR Green DNA, 72 h; series mostly up to 28.7 µM
Method in brief: as §1

DFO2036 = assay: as above; details: P. falciparum in erythrocytes, SYBR Green DNA, 72 h; series mostly up to 28.7 µM
Method in brief: as §1

DIV14 = assay: as above; details: P. falciparum in erythrocytes, SYBR Green DNA, 72 h; series mostly up to 28.7 µM
Method in brief: as §1

DIV17 = assay: as above; details: P. falciparum in erythrocytes, SYBR Green DNA, 72 h; series mostly up to 28.7 µM
Method in brief: as §1

DIV30 = assay: as above; details: P. falciparum in erythrocytes, SYBR Green DNA, 72 h; series mostly up to 28.7 µM
Method in brief: as §1

Dd2 = assay: as above; details: P. falciparum in erythrocytes, SYBR Green DNA, 72 h; series mostly up to 28.7 µM
Method in brief: as §1

ECU = assay: as above; details: P. falciparum in erythrocytes, SYBR Green DNA, 72 h; series mostly up to 28.7 µM
Method in brief: as §1

HB3 = assay: as above; details: P. falciparum in erythrocytes, SYBR Green DNA, 72 h; series mostly up to 28.7 µM
Method in brief: as §1

ICS = assay: as above; details: P. falciparum in erythrocytes, SYBR Green DNA, 72 h; series mostly up to 28.7 µM
Method in brief: as §1

N140 = assay: as above; details: P. falciparum in erythrocytes, SYBR Green DNA, 72 h; series mostly up to 28.7 µM
Method in brief: as §1

P93_24 = assay: as above; details: P. falciparum in erythrocytes, SYBR Green DNA, 72 h; series mostly up to 28.7 µM
Method in brief: as §1

P94_40 = assay: as above; details: P. falciparum in erythrocytes, SYBR Green DNA, 72 h; series mostly up to 28.7 µM
Method in brief: as §1

PAD = assay: as above; details: P. falciparum in erythrocytes, SYBR Green DNA, 72 h; series mostly up to 28.7 µM
Method in brief: as §1

PC15 = assay: as above; details: P. falciparum in erythrocytes, SYBR Green DNA, 72 h; series mostly up to 28.7 µM
Method in brief: as §1

PC26 = assay: as above; details: P. falciparum in erythrocytes, SYBR Green DNA, 72 h; series mostly up to 28.7 µM
Method in brief: as §1

SC27B = assay: as above; details: P. falciparum in erythrocytes, SYBR Green DNA, 72 h; series mostly up to 28.7 µM
Method in brief: as §1

TAB109 = assay: as above; details: P. falciparum in erythrocytes, SYBR Green DNA, 72 h; series mostly up to 28.7 µM
Method in brief: as §1

TAB113 = assay: as above; details: P. falciparum in erythrocytes, SYBR Green DNA, 72 h; series mostly up to 28.7 µM
Method in brief: as §1

TAB165 = assay: as above; details: P. falciparum in erythrocytes, SYBR Green DNA, 72 h; series mostly up to 28.7 µM
Method in brief: as §1

W2 = assay: as above; details: P. falciparum in erythrocytes, SYBR Green DNA, 72 h; series mostly up to 28.7 µM
Method in brief: as §1

Measured: Potency

C/C=C\C[C@H](C)[C@H](O)[C@H]1C(=O)N[C@@H](CC)C(=O)N(C)CC(=O)N(C)[C@@H](CC(C)C)C(=O)N[C@@H](C(C)C)C(=O)N(C)[C@@H](CC(C)C)C(=O)N[C@@H](C)C(=O)N[C@@H](C)C(=O)N(C)[C@@H](CC(C)C)C(=O)N(C)[C@@H](CC(C)C)C(=O)N(C)[C@@H](C(C)C)C(=O)N1C
inactive: [1] | [2] | [3] | [4] | [5] | ATS189
active: 3D7 3.98 µM | 7G8 8.91 µM | AA1029 2.82 µM | AS120 3.98 µM | ATS95 3.55 µM | C2A 3.55 µM | CP185 3.55 µM | CP191 3.16 µM | CP192 6.75 µM | CP194 8.49 µM | CP201 6.75 µM | CP203 13.5 µM | CP211 6.75 µM | CP215 7.57 µM | CP217 3.16 µM | CP237 4.47 µM | CP238 3.55 µM | CP247 3.55 µM | CP250 3.55 µM | CP252 3.55 µM | CP256 3.16 µM | CP260 2.82 µM | CP262 3.79 µM | CP265 3.55 µM | CP266 10.7 µM | CP268 15.1 µM | CP269 6.01 µM | CP286 7.08 µM | CP291 10.7 µM | CP297 4.78 µM | CP305 6.01 µM | CP325 7.57 µM | CP329 6.01 µM | CP335 4.26 µM | DFO2036 2.51 µM | DIV14 6.75 µM | DIV17 8.49 µM | DIV30 13.5 µM | Dd2 5.01 µM | ECU 2.24 µM | HB3 7.08 µM | ICS 3.98 µM | N140 2.82 µM | P93_24 5.01 µM | P94_40 5.01 µM | PAD 3.55 µM | PC15 11.2 µM | PC26 6.75 µM | SC27B 2.82 µM | TAB109 3.55 µM | TAB113 3.55 µM | TAB165 4.47 µM | W2 1.9 µM
